Assay results published in PubChem BioAssay (NCI).
This is part of a sample that, as a whole, favours compounds with a hit. Of some 79,000 tested, about 15% had one in any assay. Active and inactive are the calls of the source. No stated cut-off is given here; in the data, active means growth inhibition above about 70%; inactive means the rest.

Assay: NCI Yeast Anticancer Drug Screen. Data for the mec2-1 strain (AID 157)
Conditions: S. cerevisiae mec2-1 strain, at 50.0 µM (retest, dose inferred, filed as 5.0), hits give high values
In short: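 Test agents were screened against the mec2-1 yeast strain, with defined DNA repair or cell cycle alteration. Growth was scored as inhibition against vehicle-only controls.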

SMILES | growth inhibition
S=C(Nc1cc(Cl)cc(Cl)c1)SCc1ccccc1 | 54% (inactive)
CCCOc1cc(C(=O)OCCN(CC)CC)cc(OCCC)c1OCCC | 19% (inactive)
C=C1C(=O)[C@@]23CC[C@H]4[C@@](C)(CCC[C@@]4(C)C(=O)OC)[C@@H]2CC[C@]1(O)C3 | 99% (active)
CCCSc1ncnc2nc(C)[nH]c12 | -7% (inactive)
O=C1C=CC(=O)N1CCCCCCN1C(=O)C=CC1=O | 100% (active)
CCOC(=O)c1[nH]c2c([N+](=O)[O-])cccc2c1[N+](=O)[O-] | 16% (inactive)
CSC(=S)/C(=C/Nc1ncccn1)c1ccccc1 | 99% (active)
N#CNc1nc(N)c(-c2ccc(Cl)cc2)c(C(=O)Nc2ccc(Cl)c(Cl)c2)n1 | -2% (inactive)
COc1ccc2c(c1)c(=O)c1c(NCCN(C)C)ccc3nnn2c31 | 14% (inactive)
CCC[CH2][Sn]([S][Sn]([CH2]CCC)([c]1ccccc1)[c]1ccccc1)([c]1ccccc1)[c]1ccccc1 | 95% (active)
CCC1=CCC2C(=O)c3cc4ccccc4cc3C(=O)C2C1 (configuration not stated) | 64% (inactive)
Cc1ccccc1NC(=O)C1C(=O)N(c2ccccc2C)C(=O)/C1=N/O (configuration not stated) | 4% (inactive)
CCCCc1[nH]ccc2c(C)c3nc4ccccc4c3cc12 | 96% (active)
O=C(O)C(Br)C(Br)C(=O)Nc1ccc(Cl)c(Cl)c1 (configuration not stated) | 99% (active)
Cc1cc(C)c2c(c1)sc1nncn12 | 96% (active)
CC(=O)C(C=O)C(C)=O.CC(=O)CC(C)=O.CC(=O)CC(C)=O.[Ru] | 98% (active)
COc1ccc(NC(=O)CCC(=O)C(C)C(=O)c2ccccc2)cc1 (configuration not stated) | 3% (inactive)
